Among the data in PubChem BioAssay AID651640 (Broad Institute, 2012) are CPE inhibition values, retold here.

About 6,000 (1.7%) of roughly 350,000 compounds were called active. Another 5% or so got no clear call; they are omitted. Only a selection was taken, and actives are over-represented in it overall. Values without a mark were called inactive. Rule as the data show it: active = CPE inhibition above about 20% (passing the limit was not always enough); inconclusive = no clear call, values can overlap the other calls; tested in BHK-21 cells.

This assay in a line: protection of cells from dengue 2 killing – plate reader, single concentration, primary screen (AID 651640).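 Also: 0% = median of neutral control wells and 100% = median of positive control wells.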 The settings on record: DENV2-infected cells, cytopathic effect rescue, at 9.99 µM, stronger effect = higher value. On the technique in general: Cytopathic effects are the visible damage that an infection or toxin causes in cultured cells.
`COC(=O)C1=C(c2ccc(F)cc2OCc2ccccc2)C[C@@H]2CC[C@H]1N2C(=O)NCc1ccc(Cl)cc1`: the CPE inhibition is 91% (active).
In the case of `O=C1/C(=C\c2ccc3c(c2)OCO3)N2CCC1CC2`, the CPE inhibition is -2.2%.
Under `Clc1ccc([C@@H]2CC3CCC2N3)cn1` (stereo not given in full) stands 2.65%; under `O=C(CCC(=O)N1C[C@H]2C[C@@H](C1)c1cccc(=O)n1C2)NCc1ccccc1C(F)(F)F`, 25.4% (active).
Turning to `COc1ccc2c(c1)NP(=S)(c1ccccc1)N2` (stereo not given), the CPE inhibition was 1.27%.
Consider `O=C(Cc1ccncc1)N1CCCCN2[C@@H](CO)[C@H](c3ccc(-c4ccncc4)cc3)[C@@H]2C1`, for which the CPE inhibition is 8.4%.
Take `CCOC(=O)[C@]12Cc3ccccc3[C@H]1N(C1CCCCC1)C(=O)c1cc(OC)ccc12`: the CPE inhibition was 12.6%.
Take `c1cc2c(cc1[C@H]1OC[C@H]3[C@@H]1CO[C@@H]3c1ccc3c(c1)OCO3)OCO2`: the CPE inhibition is -8.32%.
The result for `CCOC(=O)[C@]12Cc3cc(OC)ccc3[C@H]1N(C(C)C)C(=O)c1ccccc12` reads 28.6% (active); that for `COC(=O)C1=C(c2ccc(F)cc2OCc2ccccc2)C[C@@H]2CC[C@H]1N2C(=O)NCc1ccc2[nH]ccc2c1`, 5.56%; that for `COc1ccc(-c2ccc([C@H]3[C@H](CO)N4CCCCN(C(=O)Cc5ccncc5)C[C@@H]34)cc2)cc1`, 40.9% (active).
Under `O=S(=O)(c1ccccc1)N1CCC2CCNC2C1` (stereo not given) stands -0.751%; under `Cc1cc(/C=C2/C(=O)NC(=O)N(Cc3ccco3)C2=O)c(C)n1-c1ccc(C(=O)O)cc1`, -3.34%.
Under `COc1ccccc1NC(=O)N1C[C@@H]2C[C@@H](C1)c1cccc(=O)n1C2` stands 7.15%.
For `COc1cc(OC)cc(C(=O)NCCN2CCC3(CC2)C(=O)NCN3c2ccccc2)c1`, the CPE inhibition is 5.39%.
Under `C[C@]12CCC3C(CC[C@H]4[C@H](O)[C@H](O)CC[C@]34C)C1CCC2=O` (stereo not given in full) stands -1.57%; under `c1cc2c(cc1C1OCC3C(c4ccc5c(c4)OCO5)OCC13)OCO2` (stereo not given), 62% (active); under `O=C(c1ccccc1)C(O)(CN1CCCCC1)c1ccccc1` (stereo not given), 9.29%.
The result for `COc1ccc(C2C=C(C)Oc3c2c(=O)oc2ccccc32)cc1OC` (stereo not given) reads -10.4%.
Regarding `O=C(NC1CCCCC1)N1Cc2cc(N3CCCCC3)ccc2-n2nncc2C1`, the CPE inhibition is 18.7%.
For `C[C@]12CCCCC1=CC(=O)C1C2CC[C@@]2(C)C1C[C@@H](F)[C@@H]2O` (stereo not given in full), the CPE inhibition was -4.28%.
As for `COc1cccc(-c2ccc3n(c2=O)C[C@H]2[C@H](CO)[C@@H](C(=O)O)[C@@H]3N2C(=O)c2cnccn2)c1`, the CPE inhibition was 0.125%.
The result for `CC(=O)NCC1=C(c2ccc3ccccc3c2)C[C@@H]2CC[C@H]1N2Cc1ccco1` reads -2.04%; that for `C/C=C/c1ccc(C2[C@@H]3CN(Cc4cncnc4)C[C@H]2N3)cc1` (stereo not given in full), 3.65%.
Under `CS(=O)(=O)N1CCC2CCNC2C1` (stereo not given) stands -6.24%; under `O=C(O)[C@H]1[C@H](CO)[C@H]2Cn3c(ccc(-c4ccccc4)c3=O)[C@@H]1N2S(=O)(=O)c1ccccc1F`, 0.732%; under `Cc1ccnc(-n2c(C)cc(/C=C3\C(=O)NC(=S)N(C)C3=O)c2C)c1`, 47.7% (active).
Under `O=C(NCC1=C(c2ccc3ccccc3c2)C[C@@H]2CC[C@H]1N2Cc1ccco1)c1cccs1` stands 0.357%.
As for `CC(C)CN1Cc2cc(N3CCCCC3)ccc2-n2nncc2C1`, the CPE inhibition was -1.07%.
The result for `COc1cccc(-c2ccc([C@H]3[C@H]4CN(C(=O)Cc5ccncc5)CCCCN4[C@H]3CO)cc2)c1` reads 9.07%.
The result for `Cc1ccc(-n2c(C)cc(/C=C3\C(=O)NC(=O)N(C)C3=O)c2C)cc1C` reads -7.68%; that for `C/C=C/c1ccc(C2[C@@H]3CN(S(C)(=O)=O)C[C@H]2N3)cc1` (stereo not given in full), 62.5% (active).
The result for `COc1ccc(C#Cc2ccc([C@H]3[C@H](CO)N4CCCCN(C(=O)Cc5ccccc5)C[C@@H]34)cc2)cc1` reads -26.2%; that for `O=C(NC(=S)N1C[C@H]2C[C@H](C1)c1cccc(=O)n1C2)c1ccc(F)cc1`, -11.6%; that for `COC(=O)C1=C(c2ccc(F)cc2OCc2ccccc2)C[C@@H]2CC[C@H]1N2C(=O)NCc1ccc(C(C)(C)C)cc1`, -10.5%.
